This is an account of results in PubChem BioAssay (Tox21).

Values without a mark were called inactive. Inconclusive results are not listed. Calls of active or inactive are those of the source. Unless noted, calls come from the whole dose curve; as a rule, active = well fitted curve in the direction sought with a large enough effect in the repeat runs; inconclusive = weak or mixed curves; inactive = no such curve, though single readings can be large; an effect the other way counts as inactive or inconclusive.

Test [1] in a line: qHTS assay to test for compound auto fluorescence at 535 nm (green) in HEK293 cells (AID 720680). On the technique in general: Quantitative high-throughput screening tests each substance at several concentrations.
The nature of test [2]: qHTS assay to test for compound auto fluorescence at 460 nm (blue) in HEK293 cell free culture (AID 720681). The method in brief:
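Compounds were added to cell-free DMEM with 10% FBS and fluorescence read directly. The blue channel used 405 nm excitation and 460 nm emission, with triamterene as the reference fluorophore.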

A short description of test [3]: qHTS assay to test for compound auto fluorescence at 535 nm (green) in HEK293 cell free culture (AID 720682). An outline of the steps:
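Green-channel intensity (Ex/Em 485/535 nm) was recorded from compound-treated wells containing only DMEM with 10% FBS. Fluorescein provided the equivalency standard.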

Test [4] in a line: qHTS assay to test for compound auto fluorescence at 590 nm (red) in HEK293 cell free culture (AID 720683). An outline of the steps: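 Cell-free wells of DMEM with 10% FBS received compound, and intrinsic fluorescence was read at excitation/emission 540/590 nm. Values expressed as equivalence to Rose Bengal sodium.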
Test [5] can be described thus: qHTS assay to test for compound auto fluorescence at 590 nm (red) in HepG2 cell free culture (AID 720684). The method in brief: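 Compounds are added to culture medium (MEM, 10% FBS) lacking cells, then fluorescence is read at excitation 540 nm, emission 590 nm, with Rose Bengal sodium as the equivalency standard.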
The nature of test [6]: qHTS assay to test for compound auto fluorescence at 460 nm (blue) in HepG2 cell free culture (AID 720685). The method in brief: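 Compound (23 nL) or DMSO pinned into cell-free MEM with 10% FBS; blue fluorescence read at 405/460 nm excitation/emission, expressed as auto-fluorescence equivalency to triamterene.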
Test [7] in a line: qHTS assay to test for compound auto fluorescence at 535 nm (green) in HepG2 cell free culture (AID 720686).
Test [8] is described as follows: qHTS assay to test for compound auto fluorescence at 460 nm (blue) in HepG2 cells (AID 720687). The method in brief: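 HepG2 cells in MEM with 10% FBS, attached overnight at 37 C, were exposed to compound or DMSO for 1 hr at 37 C, 5% CO2. Blue fluorescence was read at 405/460 nm, with triamterene as reference fluorophore.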
For test [9], the target named is Glucocorticoid receptor (Homo sapiens) (UniProt P04150). Put plainly: qHTS assay to identify small molecule agonists of the glucocorticoid receptor (GR) signaling pathway (AID 720691; active = well fitted activation curve with a large enough effect in the signal ratio in the repeat runs, not every such curve was filed as active; the % refers to the signal ratio). An outline of the steps: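 Fluorescence intensity from LiveBLAzer B/G FRET substrate (2 h, room temperature) reports beta-lactamase expression driven by the glucocorticoid response element in GR-bla HeLa cells after 18 h compound exposure at 37 C.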

Test [10] shares this target. Put plainly: qHTS assay to identify small molecule antagonists of the glucocorticoid receptor (GR) signaling pathway (AID 720692; active = well fitted inhibition curve with a large enough effect in the signal ratio in the repeat runs, not every such curve was filed as active; the % refers to the signal ratio). The method in brief:
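HeLa GR-bla cells; cmpd + dex 5 nM final, 18 h 37 C; LiveBLAzer B/G FRET substrate 2 h RT; fluorescence intensity read. Antagonist mode, qHTS.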

A short description of test [11]: qHTS assay to identify small molecule antagonists of the glucocorticoid receptor (GR) signaling pathway - cell viability counter screen (AID 720693). Note: nearly all actives have a fitted effect of over 55% in size.
Test [12] can be described thus: qHTS assay for identifying genotoxic compounds that show differential cytotoxicity against isogenic chicken DT40 cell lines with known DNA damage response pathways - wild type cell line (AID 743012). Note: nearly all actives have a fitted effect of over 60% in size. Note: potency is the fitted concentration of half-maximal effect. An outline of the steps:
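Wild type DT40, 300 cells/well, ~0.5 h settle at 37 C/5% CO2; compounds in DMSO added by pintool; 40 h at 37 C/5% CO2; CellTiter-Glo, 30 min RT; luminescence.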

The nature of test [13]: qHTS assay for identifying genotoxic compounds that show differential cytotoxicity against isogenic chicken DT40 cell lines with known DNA damage response pathways - Rev3 mutant cell line (AID 743014). Note: nearly all actives have a fitted effect of over 55% in size.
A short description of test [14]: qHTS assay for identifying genotoxic compounds that show differential cytotoxicity against isogenic chicken DT40 cell lines with known DNA damage response pathways - Rad54/Ku70 mutant cell line (AID 743015). Note: nearly all actives have a fitted effect of over 60% in size. Note: potency is the fitted concentration of half-maximal effect.
A short description of test [15]: qHTS assay to identify small molecule antagonists of the androgen receptor (AR) signaling pathway - cell viability counter screen (AID 743033; note: nearly all actives have a fitted effect of over 45% in size).
Test [16] is described as follows: qHTS assay to identify small molecule antagonists of the androgen receptor (AR) signaling pathway using the MDA cell line - cell viability counter screen (AID 743041; note: nearly all actives have a fitted effect of over 45% in size). The method in brief: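 Same-well cytotoxicity was assessed by CellTiter-Fluor in MDA-kb2 AR-luc cells after 16 h of compound treatment under R1881 agonism.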
The target of test [17] is Androgen receptor (Homo sapiens) (UniProt P10275). Description: qHTS assay to identify small molecule antagonists of the androgen receptor (AR) signaling pathway (AID 743035; active = well fitted inhibition curve with a large enough effect in the signal ratio in the repeat runs, not every such curve was filed as active; the % refers to the signal ratio). An outline of the steps: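 Fluorescence from a beta-lactamase FRET substrate (LiveBLAzer B/G, 2 h, room temperature) measured inhibition of R1881-stimulated signaling in GeneBLAzer AR-UAS-bla HEK293 cells exposed to compound for 16 h at 37C.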

The target is the same in test [18]. Description: qHTS assay to identify small molecule agonists of the androgen receptor (AR) signaling pathway using the MDA cell line (AID 743040; note: nearly all actives have a fitted effect of over 20% in size). The method in brief: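 Human breast carcinoma MDA-kb2 reporter cells (MMTV-luc, AR/GR elements) were treated for 16 h at 37C in 0% CO2 following a 5 h settling period. Signal was quantified by ONE-Glo luminescence.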

Test [19] shares this target. Put plainly: qHTS assay to identify small molecule antagonists of the androgen receptor (AR) signaling pathway using the MDA cell line (AID 743042; note: nearly all actives have a fitted effect of over 55% in size). The method in brief: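 MDA-kb2 breast carcinoma cells carrying MMTV-luciferase (AR/GR responsive) were co-treated with compounds and the agonist R1881 for 16 h at 37C. Inhibition read as ONE-Glo luminescence; CellTiter-Fluor fluorescence measured in parallel for cytotoxicity.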

Test [20] shares this target. Put plainly: qHTS assay to identify small molecule agonists of the androgen receptor (AR) signaling pathway (AID 743036; active = well fitted activation curve with a large enough effect in the signal ratio in the repeat runs, with a control signal flat, not every such curve was filed as active; the % refers to the signal ratio). The method in brief:
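Cell-based FRET reporter assay: HEK293 line with a UAS-beta-lactamase construct, compounds added in DMSO, 16 h exposure at 37C, then 2 h substrate step at room temperature and fluorescence intensity read.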

Sequence of Androgen receptor (Homo sapiens) (P10275 whole entry, looked up): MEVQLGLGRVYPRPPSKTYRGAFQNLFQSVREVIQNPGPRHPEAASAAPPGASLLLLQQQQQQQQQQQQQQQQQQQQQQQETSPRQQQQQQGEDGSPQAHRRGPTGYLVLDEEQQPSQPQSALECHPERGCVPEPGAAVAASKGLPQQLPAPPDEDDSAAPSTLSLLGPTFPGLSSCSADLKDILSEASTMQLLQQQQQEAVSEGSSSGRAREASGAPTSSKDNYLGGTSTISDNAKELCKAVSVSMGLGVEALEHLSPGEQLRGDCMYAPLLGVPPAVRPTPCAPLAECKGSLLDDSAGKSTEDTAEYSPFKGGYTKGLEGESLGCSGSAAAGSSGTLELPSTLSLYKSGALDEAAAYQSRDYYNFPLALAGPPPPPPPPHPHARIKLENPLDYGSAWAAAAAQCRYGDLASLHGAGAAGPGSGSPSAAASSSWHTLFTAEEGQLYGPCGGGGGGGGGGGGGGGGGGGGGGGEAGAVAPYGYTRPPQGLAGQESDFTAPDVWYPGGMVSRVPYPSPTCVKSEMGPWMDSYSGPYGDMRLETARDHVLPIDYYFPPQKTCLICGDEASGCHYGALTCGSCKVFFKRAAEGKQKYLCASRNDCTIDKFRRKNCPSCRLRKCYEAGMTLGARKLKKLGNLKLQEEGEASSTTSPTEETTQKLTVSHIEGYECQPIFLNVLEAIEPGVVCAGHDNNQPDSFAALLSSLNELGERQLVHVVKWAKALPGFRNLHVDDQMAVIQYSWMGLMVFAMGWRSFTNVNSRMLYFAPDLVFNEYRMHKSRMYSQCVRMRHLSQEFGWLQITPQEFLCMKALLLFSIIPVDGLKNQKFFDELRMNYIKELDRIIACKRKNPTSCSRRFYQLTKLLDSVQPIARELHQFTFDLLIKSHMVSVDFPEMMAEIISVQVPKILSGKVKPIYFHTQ
Sequence of Glucocorticoid receptor (Homo sapiens) (P04150 whole entry, looked up): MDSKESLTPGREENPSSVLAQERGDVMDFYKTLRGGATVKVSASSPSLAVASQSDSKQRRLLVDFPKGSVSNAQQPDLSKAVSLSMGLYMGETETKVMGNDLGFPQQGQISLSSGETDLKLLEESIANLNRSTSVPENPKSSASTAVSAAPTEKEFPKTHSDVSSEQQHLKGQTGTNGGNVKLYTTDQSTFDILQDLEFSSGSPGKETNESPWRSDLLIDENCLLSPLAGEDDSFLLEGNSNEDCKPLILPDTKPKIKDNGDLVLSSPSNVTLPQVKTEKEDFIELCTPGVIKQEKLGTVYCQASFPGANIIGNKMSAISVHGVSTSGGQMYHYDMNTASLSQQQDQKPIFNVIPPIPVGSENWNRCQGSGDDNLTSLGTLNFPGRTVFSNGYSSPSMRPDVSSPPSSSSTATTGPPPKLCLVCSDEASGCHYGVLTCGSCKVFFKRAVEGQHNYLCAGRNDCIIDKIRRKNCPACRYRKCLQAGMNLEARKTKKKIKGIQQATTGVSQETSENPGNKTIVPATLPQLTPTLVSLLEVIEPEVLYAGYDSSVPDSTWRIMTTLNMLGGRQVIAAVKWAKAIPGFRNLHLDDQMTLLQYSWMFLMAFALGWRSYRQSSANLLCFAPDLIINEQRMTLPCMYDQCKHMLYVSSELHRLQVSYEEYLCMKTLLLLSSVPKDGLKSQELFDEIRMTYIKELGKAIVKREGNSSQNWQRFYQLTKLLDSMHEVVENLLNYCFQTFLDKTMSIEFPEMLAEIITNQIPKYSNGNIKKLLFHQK

For `CC(=O)Nc1ccc(S(=O)(=O)Cl)cc1`, the call in [1], in [2], in test [3], in [4], in test [5] and in [6] was inactive. Besides, the outcome in test [7], in test [8], in test [10] and in [11] was inactive. Further, the Potency result in test [9], in test [12], in test [13], in [14], in [15] and in test [16] was “inactive” in each case.

Turning to `COCCOCCOCCOCCOCCO`, the result in test [1], in test [2], in test [3], in test [4], in test [5] and in [6] was inactive. For the same compound, the call in test [7], in test [8], in [10] and in [11] was inactive. Moreover, the Potency result in test [9], in test [12], in [13], in [15] and in test [16] was “inactive” throughout.

On to `CC(C)(C)NC(N)=O`, for which the compound was called inactive in test [1], in [2], in [3], in [4], in test [5] and in [6]. Besides, the outcome in test [7], in [8], in test [10], in test [11] and in test [18] was inactive. Further, the Potency result in [9], in [12], in test [13], in test [15], in test [17] and in test [16] was “inactive” each time. In addition, the Potency result in [19] is “inactive”.

Regarding `COP(=O)(OC)OC(c1ccc(Cl)cc1)P(=O)(OC)OC` (stereo not given), the outcome in test [1], in test [2], in test [3], in test [4], in [5] and in test [6] was inactive. Also, the compound was called inactive in [7], in [8], in test [10] and in [11]. Moreover, the Potency entry in test [9], in test [12], in [14], in [15] and in test [16] was “inactive” each time.

Regarding `Oc1cn2c(n1)Nc1ccc(Cl)c(Cl)c1C2`, the compound was called inactive in [1], in test [2], in [3], in [4], in test [5] and in test [6]. For the same compound, the compound was called inactive in test [7], in [8], in [11], in test [20] and in test [18]. Further, the Potency result in test [9], in [12], in [13], in test [14], in test [15] and in test [17] was “inactive” in each case. Moreover, the Potency entry in test [16] and in test [19] was “inactive” each time.

Take `CC(CC=O)CCCC(C)(C)O` (stereo not given): the outcome in [1], in test [2], in [3], in test [4], in [5] and in test [6] was inactive. Besides, the compound was called inactive in [7], in test [8], in test [10], in test [11], in test [20] and in [18]. Further, the Potency entry in test [9], in [12], in [14], in [15], in test [17] and in [16] was “inactive” in each case. Besides, in test [19], the Potency result is “inactive”.

Consider `O=C1c2cccc3c2[C@H](CCC3)CN1[C@@H]1CN2CCC1CC2`, for which the call in test [1], in test [2], in [3], in [4], in test [5] and in [6] was inactive. Besides, the compound was classed as inactive in test [7], in test [8], in [10] and in [11]. Further, the Potency entry in [9] is “inactive”. Besides, the values for the Potency in [12] and in [14] were 11.9 µM (active) and 23.7 µM (active), respectively.
